Assay results from PubChem BioAssay.
Active and inactive are the calls of the source. Unless noted, no rule for the calls is given here.

Key:
[1] = resazurin metabolic signal in HepG2 cells – cell-based, resazurin fluorescence, 24 h, PK04 Diversity Set, profiling panel (AID 1172); settings: HepG2 viability, higher = more signal; also: test concentration not given here
[2] = budding yeast growth changes without added modifier – OD600, strain BY4716, 24 h, basal condition, primary screen (AID 1173); settings: S. cerevisiae BY4716 growth, OD600, 24 h; higher = more signal, called active from +8 up or from −8 down
[3] = viability profiling in MM1S myeloma cells – cell-based, resazurin fluorescence, basal, 24 h, PK04 Diversity Set, profiling panel (AID 1174); settings: higher = more signal, called active from +8 up or from −8 down;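 also: MM1S multiple myeloma cell line; test concentration not given here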
[4] = target: Dihydroorotate dehydrogenase (quinone), mitochondrial (Plasmodium falciparum (isolate 3D7)) (UniProt Q08210); assay: inhibition of P. falciparum DHODH – biochemical, C-terminal His tag, absorbance 600 nm, primary screen (AID 1175); settings: PfDHODH enzyme, DCIP absorbance 600 nm; higher = more signal, called active from +8 up or from −8 down;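 also: recombinant parasite enzyme with a five histidine tag at its C terminus; test concentration not given here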
[5] = inhibition of PAO1 biofilm formation – strain PAO1, LB-PBS medium, absorbance 600 nm, primary screen (AID 1176); also: test concentration not given here; settings: P. aeruginosa PAO1 growth/biofilm, A600, 12 h; higher = more signal
[6] = growth modulation of vineyard yeast isolate – strain RM11-1a, OD600, basal, 24 h, primary screen (AID 1177);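 also: cultures grown under basal conditions with no added stressor; test concentration not given here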; settings: S. cerevisiae RM11-1a growth, OD600, 24 h; higher = more signal, called active from +8 up or from −8 down
[7] = growth of efflux-deficient E. coli DRC39 – strain DRC39, OD650, 24 h, E. coli filamentation inducers, primary screen (AID 1178);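 also: growth measured as culture turbidity by optical density at 650 nm; test concentration not given here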; settings: E. coli DRC39 acrAB, higher = more signal, called active from +8 up or from −8 down
[8] = growth of efflux-deficient E. coli DRC39 – strain DRC39, OD650, 48 h, E. coli filamentation inducers, primary screen (AID 1179);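 also: screen aims at cell division blockers that make cells filament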; settings: E. coli DRC39 delta-acrAB growth, higher = more signal, called active from +8 up or from −8 down
[9] = viability profiling in RPMI8226 myeloma cells – cell-based, resazurin fluorescence, basal, 24 h, PK04 Diversity Set, profiling panel (AID 1180); settings: higher = more signal;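 also: RPMI8826 multiple myeloma cell line at 5000 cells per well; test concentration not given here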
[10] = target: E3 ubiquitin-protein ligase XIAP (Homo sapiens) (UniProt P98170); assay: small molecules binding XIAP protein – biophysical, small-molecule microarray, fluorescence 635 nm, primary screen (AID 1181); settings: higher = more signal;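 also: score merges 667 nm emission and signal to noise over triplicate slides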
Sequence of E3 ubiquitin-protein ligase XIAP (Homo sapiens) (P98170 whole entry, looked up): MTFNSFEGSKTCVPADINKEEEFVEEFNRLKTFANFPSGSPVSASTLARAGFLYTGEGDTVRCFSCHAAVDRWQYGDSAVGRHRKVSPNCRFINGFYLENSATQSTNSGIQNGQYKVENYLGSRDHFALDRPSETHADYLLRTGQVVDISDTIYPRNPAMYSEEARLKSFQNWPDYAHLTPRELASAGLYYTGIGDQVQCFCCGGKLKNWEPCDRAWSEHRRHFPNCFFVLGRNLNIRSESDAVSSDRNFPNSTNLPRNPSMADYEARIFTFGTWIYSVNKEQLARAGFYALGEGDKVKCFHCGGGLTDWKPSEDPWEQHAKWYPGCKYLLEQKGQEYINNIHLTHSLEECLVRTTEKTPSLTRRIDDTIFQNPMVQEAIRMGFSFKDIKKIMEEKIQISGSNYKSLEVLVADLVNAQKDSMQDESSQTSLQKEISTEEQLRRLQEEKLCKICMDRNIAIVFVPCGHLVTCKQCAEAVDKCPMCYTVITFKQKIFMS

Sequence of Dihydroorotate dehydrogenase (quinone), mitochondrial (Plasmodium falciparum (isolate 3D7)) (Q08210 whole entry, looked up): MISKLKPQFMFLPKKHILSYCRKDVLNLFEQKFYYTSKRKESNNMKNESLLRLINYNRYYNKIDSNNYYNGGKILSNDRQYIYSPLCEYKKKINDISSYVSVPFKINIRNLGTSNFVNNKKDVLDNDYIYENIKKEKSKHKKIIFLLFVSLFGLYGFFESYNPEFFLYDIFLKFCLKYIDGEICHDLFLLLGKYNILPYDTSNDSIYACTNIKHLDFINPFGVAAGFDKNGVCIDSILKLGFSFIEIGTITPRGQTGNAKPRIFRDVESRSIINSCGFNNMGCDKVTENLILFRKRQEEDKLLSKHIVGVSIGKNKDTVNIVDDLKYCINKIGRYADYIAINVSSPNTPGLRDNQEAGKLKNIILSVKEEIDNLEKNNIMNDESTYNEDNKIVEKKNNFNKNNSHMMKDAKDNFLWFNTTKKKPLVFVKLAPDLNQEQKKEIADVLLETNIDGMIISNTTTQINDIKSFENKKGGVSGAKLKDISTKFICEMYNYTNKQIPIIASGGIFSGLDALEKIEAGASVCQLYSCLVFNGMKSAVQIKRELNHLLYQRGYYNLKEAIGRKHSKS

Structure (SMILES) | z-score [1] | z-score [2] | z-score [3] | composite z-score [4] | z-score [5] | z-score [6] | z-score [7] | z-score [8] | z-score [9] | composite z-score [10]
CC(=O)NCCCC[C@@H]1NC(=O)[C@H]2C[C@@H](C(=O)NCCCCCNC(=O)CS)[C@@H](c3cccc(OCCO)c3)N2C1=O | -0.223 | 0.332 (inactive) | -0.0374 (inactive) | 0.657 (inactive) | 0.559 (inactive) | -0.39 (inactive) | -0.0744 (inactive) | 0.382 (inactive) | -0.653 | 2.75
O=C1C2C=CC(C(O)c3ccco3)N(Nc3ccccc3)C2C(=O)N1c1ccccc1 (stereo not given) | 0.875 | -0.633 (inactive) | -0.321 (inactive) | 1.05 (inactive) | -0.283 (inactive) | 0.829 (inactive) | -0.706 (inactive) | 0.154 (inactive) | 0.628 | -0.0264
CCCCNC(=O)c1ccc(C#C[Si](C(C)C)(C(C)C)C(C)C)c(OC(C)=O)c1 | 0.236 | -0.152 (inactive) | 0.219 (inactive) | -1.29 (inactive) | -0.623 (inactive) | 0.0679 (inactive) | 0.119 (inactive) | -0.0634 (inactive) | 0.234 | -0.165
Cc1ccc(S[C@]2(C(=O)NC(C)C)CC(=O)N(Cc3ccccc3Cl)[C@@H]2c2ccc(CO)cc2)cc1 | -0.167 | -0.624 (inactive) | -0.514 (inactive) | -0.674 (inactive) | 1.52 (inactive) | 0.343 (inactive) | -0.332 (inactive) | -0.963 (inactive) | 0.351 | -0.0072
COCCOC(=O)N1C(=O)[C@@]2(c3cc(C#Cc4ccc(OC)cc4)ccc31)[C@H](c1ccc(OCCO)cc1)N1[C@H](c3ccccc3)[C@H](c3ccccc3)OC(=O)[C@H]1[C@@H]2C(=O)Nc1nc2ccccc2s1 | 1.62 | 1.21 (inactive) | -0.606 (inactive) | -1 (inactive) | 1.5 (inactive) | 1.56 (inactive) | 0.0318 (inactive) | -0.389 (inactive) | 0.46 | 0.259
C=CCOC(=O)[C@H]1[C@@H]2C(=O)O[C@@H](c3ccccc3)[C@@H](c3ccccc3)N2[C@@H](c2ccc(OCCOC(=O)[C@H]3C[C@H]4C(=O)N[C@@H](CCCCNC(C)=O)C(=O)N4[C@H]3c3cccc(OCCO)c3)cc2)[C@]12C(=O)Nc1ccc(I)cc12 | -0.821 | 1.2 (inactive) | -0.682 (inactive) | 1.34 (inactive) | 2.63 (inactive) | 1.59 (inactive) | -0.817 (inactive) | -1.2 (inactive) | -0.538 | -0.0228
COc1ccc([Si](C)(C)[C@@H]2[C@@H](CCn3cc([C@H](O)c4ccccc4)nn3)O[C@]3(C(=O)N(Cc4cccc(N5C(=O)c6cccc7cccc5c67)c4)c4ccccc43)[C@H]2C)cc1 | -0.167 | 1.33 (inactive) | -2.01 (inactive) | 0.736 (inactive) | 0.106 (inactive) | 2.11 (inactive) | -0.494 (inactive) | -0.787 (inactive) | -1.19 | -0.217
CN(C)C(=O)[C@@]1(Cc2ccccc2N=[N+]=[N-])N=C(c2ccc(OCCCO)cc2)O[C@H]1c1ccccc1 | 0.329 | -1.23 (inactive) | -3.18 (inactive) | 0.346 (inactive) | 0.274 (inactive) | 0.751 (inactive) | -0.105 (inactive) | -1.1 (inactive) | -3.04 | 0.102
COCCOC(=O)N1C(=O)[C@@]2(c3cc(C#CCCO)ccc31)[C@H](C(N)=O)[C@H]1C(=O)O[C@H](c3ccccc3)[C@H](c3ccccc3)N1[C@@H]2c1ccc(OCCO)cc1 | -0.639 | 1.21 (inactive) | -0.479 (inactive) | 0.46 (inactive) | 1.56 (inactive) | 2.16 (inactive) | -0.138 (inactive) | 0.386 (inactive) | -0.621 | 0.409
COC(=O)[C@@]1(Cc2ccccc2CN=[N+]=[N-])N=C(c2ccc(OCCCO)cc2)O[C@H]1c1ccccc1 | -2.6 | 0.797 (inactive) | -5.44 (inactive) | 1.09 (inactive) | 1.83 (inactive) | 2.81 (inactive) | 0.759 (inactive) | -0.783 (inactive) | -6.08 | 0.162
O=C1[C@@H]2[C@@H](CC(COc3ccccc3)=C3[C@@H](CCc4ccccc4)OB(O)C[C@@H]32)C(=O)N1Cc1ccccc1 | -0.665 | -1.23 (inactive) | -0.0801 (inactive) | -0.77 (inactive) | 0.306 (inactive) | -0.0775 (inactive) | -0.304 (inactive) | -0.915 (inactive) | -0.0577 | -0.16
CCOC(=O)C[C@H]1[C@H](OC(=O)c2ccc(-c3ccccc3)cc2)[C@@H](NC(=O)CC(C)C)c2cc(OCCCO)ccc2N1C(=O)c1ccccc1 | -0.6 | 1.28 (inactive) | -0.281 (inactive) | 0.88 (inactive) | 0.951 (inactive) | 0.964 (inactive) | -0.635 (inactive) | -0.776 (inactive) | -0.157 | -0.0559
